{"source": "PubChem BioAssay AID651717", "about": "(Broad Institute, 2012)", "note": "Hit rate of the full screen: of about 1,200 compounds, about 950 (79%) were called active.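 How the source made its calls: active means signal rises and fitted curve reaches 40% activity at or below the top valid tested dose, in every replicate test; inconclusive means replicate tests give mixed calls; inactive means the rest, including activity in the opposite direction.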 So high a share suggests a set chosen from earlier hits. Only a sample is shown. Measured potencies and affinities stand elsewhere."}
{"experiment": "Bmi1-luciferase reporter activators in mESC, dose response, esBAF inhibitor project, mouse embryonic stem cells, cherry-pick (AID 651717);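 further: luciferase knocked into Bmi1 locus with EF-1a renilla as cell number control; rising ratio signals esBAF inhibition which derepresses Bmi1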", "conditions": "firefly/renilla ratio, 24 h, active compounds read high; at 35 µM unless noted"}
{"smiles": "Cc1ccc(S(=O)(=O)Nc2cccc3c2O[C@@H](CN(C)C(=O)Nc2ccc4c(c2)OCO4)[C@@H](C)CN([C@@H](C)CO)C3=O)cc1", "max activity": "-17.3% (inactive)"}
{"smiles": "CC(=O)N(C)c1ccc(NCc2cc(=O)oc3cc(C)c(O)cc23)cc1", "max activity": "19.2% (inactive)"}
{"smiles": "COc1ccc2cc(C(=O)c3ccccc3)c(=O)oc2c1", "max activity": "32.6% [at 4.2 µM] (inactive)"}
{"smiles": "C[C@@H]1CN([C@@H](C)CO)C(=O)c2cc(NC(=O)Nc3ccc4c(c3)OCO4)ccc2O[C@@H](C)CCCCO[C@@H]1CN(C)S(=O)(=O)c1cn(C)cn1", "max activity": "-11% [at 0.5 µM] (inactive)"}
{"smiles": "CC1CCN(c2ccc3c(c2)S(=O)(=O)c2cccc(C(=O)NCc4ccc(F)cc4)c2C3=O)CC1", "max activity": "27.9% (inactive)"}
{"smiles": "Cc1ccc(S(=O)(=O)N(C)C[C@H]2OCCCC[C@H](C)Oc3ccc(NC(=O)Nc4ccc5c(c4)OCO5)cc3C(=O)N([C@H](C)CO)C[C@H]2C)cc1", "max activity": "10.8% [at 16 µM] (inactive)"}
{"smiles": "Cc1ccc(S(=O)(=O)Nc2cccc3c2O[C@H](CN(C)C(=O)Nc2ccc4c(c2)OCO4)[C@H](C)CN([C@H](C)CO)C3=O)cc1", "max activity": "-21.3% (inactive)"}
{"smiles": "CCC(SC1=Nc2ccccc2C2=NC(CC(C)C)C(=O)N12)C(=O)Nc1ccc2c(c1)OCO2", "note": "(stereo not given)", "max activity": "-19.3% (inactive)"}
{"smiles": "CN(C)c1ccc(C(=O)Nc2cccc(S(=O)(=O)N3CCCC3)c2)cc1", "max activity": "25% [at 16 µM] (inactive)"}
{"smiles": "C[C@H](CO)N1C[C@H](C)[C@@H](CN(C)C(=O)Nc2ccc3c(c2)OCO3)OCCCC[C@H](C)Oc2ccc(NC(=O)c3ccncc3)cc2C1=O", "max activity": "-9% [at 0.26 µM] (inactive)"}
{"smiles": "C[C@H]1CN([C@@H](C)CO)C(=O)Cc2cc(NC(=O)Nc3ccc4c(c3)OCO4)ccc2O[C@H]1CN(C)Cc1ccccc1", "max activity": "12.3% [at 8 µM] (inactive)"}
{"smiles": "C[C@H]1CN([C@@H](C)CO)C(=O)Cc2cc(NC(=O)Nc3ccc4c(c3)OCO4)ccc2O[C@@H]1CN(C)Cc1ccccc1", "max activity": "-4.95% [at 2.1 µM] (inactive)"}
{"smiles": "CCn1c(=N)n(CC(=O)c2ccc(Br)s2)c2ccccc21", "max activity": "15.9% (inactive)"}
{"smiles": "CN(C)c1ccc(-c2nnn(Cc3ccccc3Br)n2)cc1", "max activity": "-12.5% (inactive)"}
{"smiles": "CCOC(=O)c1cc(-c2sc(NC(=O)c3ccccc3)nc2C)n(-c2ccc(Br)cc2)n1", "max activity": "24% (inactive)"}
{"smiles": "O=C(c1ccc2ccccc2c1O)N1CCCCC1", "max activity": "-23.4% (inactive)"}
{"smiles": "C[C@@H]1CN([C@@H](C)CO)C(=O)c2cc(NS(=O)(=O)c3ccc(F)cc3)ccc2O[C@H]1CN(C)C(=O)Nc1ccc2c(c1)OCO2", "max activity": "-5.95% [at 0.5 µM] (inactive)"}
{"smiles": "Cc1ccc(S(=O)(=O)NCc2ccccc2)cc1C(=O)NC1CCC(C)CC1", "note": "(stereo not given)", "max activity": "29.1% [at 4.2 µM] (inactive)"}
{"smiles": "CN(C)Cc1c(C(=O)N/N=C/c2ccccc2OCc2c(F)cccc2Cl)nnn1-c1nonc1N", "max activity": "19.7% [at 4.2 µM] (inactive)"}
{"smiles": "C[C@H](CO)N1C[C@H](C)[C@@H](CN(C)S(=O)(=O)c2cn(C)cn2)OCCCC[C@H](C)Oc2ccc(NC(=O)Nc3ccc4c(c3)OCO4)cc2C1=O", "max activity": "18.2% (inactive)"}
{"smiles": "C[C@H]1CCCCO[C@@H](CN(C)C(=O)Nc2ccccc2)[C@@H](C)CN([C@@H](C)CO)C(=O)c2cc(NC(=O)Nc3ccc4c(c3)OCO4)ccc2O1", "max activity": "11.1% [at 4.2 µM] (inactive)"}
{"smiles": "O=C(O)C/C(=C\\c1cc(Br)cs1)c1nc2ccccc2o1", "max activity": "31.8% (inactive)"}
{"smiles": "Cc1cccc(N2CCN(C(=O)c3ccc4nc(N5CCCCC5)sc4c3)CC2)c1C", "max activity": "-28.5% (inactive)"}
{"smiles": "O=C(CSc1nnc(Nc2ccccc2F)s1)Nc1cccc(S(=O)(=O)N2CCCCC2)c1", "max activity": "20.6% [at 16 µM] (inactive)"}
{"smiles": "C[C@H](CO)N1C[C@H](C)[C@@H](CN(C)Cc2ccncc2)Oc2c(NC(=O)Nc3ccc4c(c3)OCO4)cccc2C1=O", "max activity": "39.5% [at 0.26 µM] (inactive)"}
{"smiles": "O=C1CCC[C@@H]2C[C@@]3(C[C@@H]4CCN1[C@H]24)Nc1cc(Cl)c(Cl)cc1NC3=NCc1ccccc1", "max activity": "15.2% [at 4.2 µM] (inactive)"}
{"smiles": "CCCCC(=O)c1c(O)c2ccccc2oc1=O", "max activity": "28.9% (inactive)"}
{"smiles": "O=C(Nc1ccc(F)c(Cl)c1)c1ccccc1NC(=O)C1CCCCC1C(=O)O", "note": "(stereo not given)", "max activity": "26.5% (inactive)"}
{"smiles": "O=C(O)CCN1C(=O)/C(=C\\c2cccc(OCC(=O)Nc3ccc(Cl)cc3)c2)SC1=S", "max activity": "38% (inactive)"}
{"smiles": "O=S(=O)(/N=C(/Nc1nc2ccccc2s1)c1ccccc1)c1ccccc1", "max activity": "34.6% [at 16 µM] (inactive)"}
{"smiles": "Clc1ccc(CSc2ncn(-c3ccccc3)n2)cc1", "max activity": "27% (inactive)"}
{"smiles": "Cc1cc(C)n2nc(SCc3nnc(SCc4ccccc4C)s3)nc2n1", "max activity": "26.5% (inactive)"}
{"smiles": "CN(C)Cc1c(O)ccc2c(=O)c(-c3ccc(Cl)cc3)coc12", "max activity": "24.4% (inactive)"}
{"smiles": "C[C@H](CO)N1C[C@H](C)[C@@H](CN(C)C(=O)Nc2ccc3c(c2)OCO3)Oc2c(NS(=O)(=O)c3cn(C)cn3)cccc2C1=O", "max activity": "30.6% (inactive)"}
{"smiles": "COc1ccc2c(c1OC)C(=O)OC2Nc1nc(-c2cc3cc([N+](=O)[O-])ccc3oc2=O)cs1", "note": "(stereo not given)", "max activity": "38.4% (inactive)"}
{"smiles": "CCOc1ccc(/C=N/NC(=O)c2ccccc2O)cc1CN1CC2CC(C1)c1cccc(=O)n1C2", "note": "(stereo not given)", "max activity": "21.1% [at 16 µM] (inactive)"}
{"smiles": "O=C(NN=C1CCCC1)c1ccccc1O", "max activity": "17.2% [at 4.2 µM] (inactive)"}
{"smiles": "C[C@H](CO)N1C[C@H](C)[C@H](CN(C)C(=O)Nc2ccccc2)OCCCC[C@H](C)Oc2ccc(NC(=O)Nc3ccc4c(c3)OCO4)cc2C1=O", "max activity": "-15.5% [at 0.26 µM] (inactive)"}
{"smiles": "COc1ccc(-c2noc(C3CCCN(C(=O)Nc4ccccc4)C3)n2)cc1", "note": "(stereo not given)", "max activity": "16.1% (inactive)"}
{"smiles": "C[C@H]1CN([C@@H](C)CO)C(=O)c2cc(NC(=O)Cc3ccccc3)ccc2O[C@H]1CN(C)C(=O)Nc1ccc2c(c1)OCO2", "max activity": "21% [at 0.5 µM] (inactive)"}
{"smiles": "CN(C)c1ccc(C(=O)Nc2cccc(S(=O)(=O)NC3=NCCCCC3)c2)cc1", "max activity": "11.6% [at 16 µM] (inactive)"}
{"smiles": "CCOC(=O)C1CCN(Cc2nc3ccc([N+](=O)[O-])cc3c(=O)n2-c2ccc(OC)cc2OC)CC1", "max activity": "8.71% [at 4.2 µM] (inactive)"}
{"smiles": "COc1ccc(CCC(=O)N/N=C/c2ccc3c(c2)OCO3)cc1", "max activity": "7.2% (inactive)"}
{"smiles": "O=C(Nc1cccc(F)c1)Nc1cccc(Cl)c1", "max activity": "39.5% [at 16 µM] (inactive)"}
{"smiles": "COc1ccc(NC(=O)Nc2cccc3c2O[C@@H](CN(C)C(=O)Nc2cccc4ccccc24)[C@H](C)CN([C@@H](C)CO)C3=O)cc1", "max activity": "22.8% (inactive)"}
{"smiles": "C[C@H]1CN([C@@H](C)CO)C(=O)c2cc(NS(=O)(=O)c3ccc(F)cc3)ccc2O[C@@H]1CN(C)C(=O)Nc1ccc2c(c1)OCO2", "max activity": "3.44% [at 4.2 µM] (inactive)"}
{"smiles": "C[C@H]1CCCCO[C@H](CN(C)C(=O)NC2CCCCC2)[C@@H](C)CN([C@@H](C)CO)C(=O)c2cc(NC(=O)Nc3ccc4c(c3)OCO4)ccc2O1", "max activity": "10.1% (inactive)"}
{"smiles": "C[C@H](CO)N1C[C@H](C)[C@H](CN(C)C(=O)NC2CCCCC2)OCCCC[C@H](C)Oc2ccc(NC(=O)Nc3ccc4c(c3)OCO4)cc2C1=O", "max activity": "27% (inactive)"}
{"smiles": "Cc1c(Cl)cccc1N1C(=O)CC(N(O)c2ccccc2)C1=O", "note": "(stereo not given)", "max activity": "13.3% (inactive)"}
{"smiles": "Cc1ccc(S(=O)(=O)Nc2cccc3c2O[C@H](CN(C)C(=O)Nc2ccc4c(c2)OCO4)[C@@H](C)CN([C@H](C)CO)C3=O)cc1", "max activity": "-41% [at 16 µM] (inactive)"}
{"smiles": "O=C(OCc1ccccc1)N1CCC2CC1c1ccc(/C=C/CCCCl)cc12", "note": "(stereo not given)", "max activity": "-25.2% [at 16 µM] (inactive)"}
{"smiles": "C[C@@H]1CN([C@@H](C)CO)C(=O)c2cccc(NC(=O)Nc3ccccc3)c2O[C@H]1CN(C)C(=O)Nc1ccc2c(c1)OCO2", "max activity": "-14.4% (inactive)"}
{"smiles": "C[C@H]1CN([C@@H](C)CO)C(=O)c2cccc(NC(=O)Nc3ccccc3)c2O[C@@H]1CN(C)C(=O)Nc1ccc2c(c1)OCO2", "max activity": "-6.52% (inactive)"}
{"smiles": "Cc1ccc(S(=O)(=O)Nc2cccc3c2O[C@@H](CN(C)C(=O)Nc2ccc4c(c2)OCO4)[C@H](C)CN([C@@H](C)CO)C3=O)cc1", "max activity": "-16.1% (inactive)"}
{"smiles": "CO[C@@H]1CN(C)C(=O)c2ccc(NC(=O)Nc3cccc(F)c3)cc2OC[C@@H](C)N(C(=O)Nc2c(C)noc2C)C[C@H]1C", "max activity": "7.7% [at 0.56 µM] (inactive)"}
{"smiles": "C[C@@H]1CN([C@H](C)CO)C(=O)c2cccc(NC(=O)Nc3ccc4c(c3)OCO4)c2O[C@H]1CN(C)Cc1ccccc1", "max activity": "36.6% [at 0.26 µM] (inactive)"}
{"smiles": "O=C(NCc1cccs1)c1cc2c(s1)-c1ccccc1OC2", "max activity": "20.6% [at 8 µM] (inactive)"}
{"smiles": "CCCOc1c(Br)cc(C2C3=C(CCCC3=O)N(CC)C3=C2C(=O)CCC3)cc1OC", "max activity": "-53.8% [at 16 µM] (inactive)"}
{"smiles": "Cc1ccc(CN2CN(S(=O)(=O)c3cccs3)c3nc4ccccc4nc32)cc1", "max activity": "-38.8% (inactive)"}
{"smiles": "O=C(O)c1ccc(NCc2cccnc2)cc1", "max activity": "12.2% (inactive)"}
{"smiles": "C[C@@H]1CN([C@@H](C)CO)C(=O)c2c(c3ccccc3n2C)-c2ccccc2CO[C@@H]1CN(C)C(=O)Nc1ccc2c(c1)OCO2", "max activity": "-11.1% (inactive)"}
{"smiles": "C[C@@H]1CCCCO[C@@H](CN(C)S(=O)(=O)c2cn(C)cn2)[C@@H](C)CN([C@@H](C)CO)C(=O)c2cc(NC(=O)Nc3ccc4c(c3)OCO4)ccc2O1", "max activity": "3.24% [at 30 µM] (inactive)"}
{"smiles": "CC1CCN(c2ccc(C(=O)NCc3cccs3)cn2)CC1", "max activity": "20.2% [at 8 µM] (inactive)"}
{"smiles": "COc1ccc(N(CCC(=O)NCCc2ccccc2)S(=O)(=O)c2ccc(C)cc2C)cc1", "max activity": "24.7% [at 8 µM] (inactive)"}
{"smiles": "COc1ccc(CN2C[C@@H](C)[C@H](OC)CN(C)C(=O)c3ccc(NC(=O)c4nc5ccccc5s4)cc3OC[C@H]2C)cc1", "max activity": "13.2% [at 3.8 µM] (inactive)"}
